In ChEMBL document CHEMBL3988442, “University of Dundee, Small-Polar-MMV Screening Library” (2021):
Screen size: about 85,000 compounds; about 440 (0.52%) showed an effect of 50% or more. Shown is part of a subset that was picked to be rich in strong results.

Assay: In vitro enzyme assay to detect hydrolysis of chlorophenol red-beta-D-[…] directly proportional to the number of Toxoplasma stably expressing beta-galactosidase
Type: functional, organism-based, Toxoplasma gondii
Parameters: scale not given: in the data most compounds retested in dose-response had high values

SMILES | Percent Effect (50 µM) [%] | Percent Effect (10 µM) [%]
Cc1cc(C(=O)NCc2ccc(CO)cc2)cc(C)n1 | 4.895 | –
CCC(C(=O)Nc1ccc(C)cc1)N(C)C (stereo not given) | -1.57 | –
NCc1cccc(CN2CCCC2=O)c1 | -4.942 | –
CCN(Cc1c(F)cccc1Cl)c1cc(C2CCNCC2)nc(C)n1 | – | 79.97
CN(CC(=O)Nc1ccsc1)C1CCS(=O)(=O)C1 (stereo not given) | -6.022 | –
Cc1nc2ccccc2nc1NCc1cccc(OCC2CCCO2)c1 (stereo not given) | – | 17.15
Cc1nc(C)c(C(=O)N2CCCC3(CCOC3)C2)s1 (stereo not given) | -1.962 | –
Cc1cc(=O)[nH]c(-n2nc(C3CC3)cc2N)n1 | – | 28.72
OCC1(Cc2ccccc2F)CCCNC1 (stereo not given) | 2.008 | –
CN(Cc1ccc2c(c1)OCCO2)Cc1nnnn1-c1ccccc1 | – | -19.55
Cc1ccc(Oc2cc(F)ccc2O[C@@H]2CCC[C@@H](N)[C@H]2O)cc1 | – | 82.52
CC(C)CC(=O)N1CC[C@H]2N(C)CC[C@@]2(C(=O)Nc2cccnc2)CC1.O=C(O)C(F)(F)F.O=C(O)C(F)(F)F | – | 6.738
CN1CCCN(CC(=O)NCCCc2ncc[nH]2)CC1 | -15.47 | –
Cc1[nH]c2ccccc2c1-c1ccnc(NC[C@H](O)CO)n1 | – | 15.34
O=C(Nc1cccnc1)NC1CCN(c2ccccc2OC(F)F)C1 (stereo not given) | – | -3.215
CCNc1ncc2c(n1)CN(c1ccc(OC(F)(F)F)cc1)C2=O | – | 64.71
CCC1=NC(SCC(=O)c2ccc(OC)cc2)c2cc(CC)sc2N1 (stereo not given) | – | 50.44
CC(=O)Nc1nc(C(=O)Nc2nccs2)cs1 | 1.313 | –
CC(C(=O)Nc1nccs1)N1CCc2nn(C)c(=O)cc2C1 (stereo not given) | – | 7.43
O=C(NC1CCCSC1)N[C@H](CO)Cc1ccccc1 (stereo not given in full) | 1.879 | –
COc1ccc(CNC(=O)CN)cc1 | -16.08 | –
Cc1nnc2n1N=C(c1cccs1)CS2 | -17.29 | –
Cc1cc(CNc2ncnc3c2cnn3C)on1 | -29.33 | –

SMILES | Percent Effect (50 µM) [%] | Percent Effect (10 µM) [%]
Cc1occc1-c1nc(-c2cccc(CN3CCOCC3)c2)no1 | – | 55.09
COCC(=O)NCc1nn(CCN2CCCC2)c(=O)c2ccccc12 | – | 94.96
CC[C@H](C)[C@H](N)C(=O)NCCc1noc(CO)n1 | 11.28 | –
Cc1ccc(S(=O)(=O)N2CCNC(=O)C2)cc1C(N)=O | 3.593 | –
COc1ccc(C2CCCN2c2cnccn2)c(OC)c1 (stereo not given) | – | -3.299
c1cnc(-c2nn3c(CN4CCOCC4)nnc3s2)cn1 | – | 68.89
Cc1cc(C(=O)N2CCN(c3nc4c(C(C)C)cccc4s3)CC2)on1 | – | 83.09
CC(C)n1ccc(CN2C(=O)CC(C)(C)C2=O)n1 | 66.84 | –
CCn1ccnc1CN(C)CCC(=O)NC(C)C | 14.34 | –
CN(Cc1cnn(C)c1)C(=O)CN1CCCC(Cn2cncn2)C1 (stereo not given) | – | 96.23
CCN1C[C@H](NC(=O)c2ccc(Cl)s2)[C@@H](OC)C1 | 2.981 | –
Cc1ccc(CNC(=O)c2cc(C)n(C)n2)o1 | – | 75.49
CCn1nc(C)c2nc(C(C)C)nc(NC)c21 | – | 39.93
Cn1ncc2c(N3CCS(=O)(=O)CC3)nc(-c3cccnc3)nc21 | – | 6.498
CC(=O)c1ccc(F)cc1NCC(=O)NC1CC1 | 5.192 | –
Nc1n[nH]c(SCc2ccc3c(c2)OCCO3)n1 | 48.58 | –
CCCN1CCC(CNc2ncccc2F)C1 (stereo not given) | -12.03 | –
Cc1nn(C)c2c(=O)n(Cc3ccc(C#N)cc3)nnc12 | – | 39.12
CCn1nc2c(cc1=O)CN(c1ncnc3sccc13)CC2 | – | 58.75
COC(=O)c1cnc(C)c(OC)c1 | -7.167 | –
COCC(=O)N1C[C@@H](OCc2ccncc2)[C@@H]2OCCC[C@@H]21.O=C(O)C(F)(F)F | – | 64.14
COc1ccc(Cl)cc1CNCCSc1nnnn1C | -8.775 | –
Cc1cc(C)nc(NC(=O)NC2CCC(O)CC2)c1 (stereo not given) | 31.49 | –

SMILES | Percent Effect (50 µM) [%] | Percent Effect (10 µM) [%]
O=C(CN1C(=O)CC2(CCCCC2)C1=O)NC1CC1 | -7.096 | –
CN(C)CCCNCCC(c1ccccc1)C1CCOC(C)(C)C1.O=C(O)C(=O)O (stereo not given) | – | 13.16
COc1ccc(F)c(-c2cc(NCCO)nc(N)n2)c1 | – | 0.663
Cc1ccc(F)cc1C(=O)N[C@@H]1CCNC[C@H]1O | 19.16 | –
Cc1c[nH]nc1C1CCN(C(=O)C2CCCC2)C1 (stereo not given) | – | 6.331
CN(C)CC(=O)NC(C)(C(N)=O)c1cccc(Cl)c1 (stereo not given) | 2.258 | –
Cc1n[nH]c(SCCN)n1 | 7.335 | –
CCN1CCCC1CNS(=O)(=O)CCCC#N (stereo not given) | -20.61 | –
Cc1nc(N2CCN(C(=O)C3CC3)CC2)c2c(n1)c(C)nn2C | – | 0.4782
COc1ccc(CSc2nnc(N)[nH]2)c(Cl)c1 | 2.455 | –
CCn1ncc(-c2cc(C(F)(F)F)nc(N3CCC(N)CC3)n2)c1C | – | 74.85
NCCS(=O)(=O)NCc1ccccc1 | -6.39 | –
CC(C)C1=NOC2(CCN(Cc3c[nH]c4ccccc34)CC2)C1 | – | 33.52
O=c1cc(CN2CCOCC2)nc2sccn12 | 2.592 | –
CCc1nc(Nc2cccc(C(=O)NC)c2)c2c(n1)c(C)nn2CC | – | 63.37
CSCC(CCO)NC(=O)c1cccc(F)c1Cl (stereo not given) | – | -17.37
CCCc1nc(N2CCC(C)CC2)c2c(n1)c(C)nn2CC | – | 25.59
CCCc1noc(COc2nc(C)no2)n1 | 3.348 | –
Cc1ccc(CN(CCCn2ccnc2)Cc2cnn(C)c2)s1.O=C(O)CC(O)(CC(=O)O)C(=O)O | – | -58.36
CCn1nc(C)c2nc(C(C)C)nc(NCCCn3cccn3)c21 | – | 57.58
COc1ccccc1C1(CNc2snc(Cl)c2C#N)CCOCC1 | – | -0.2674
CCN(CC)CCNc1nc(C(C)C)nc2c(C)nn(CC)c12 | – | 58.79
CCC(C#N)NC(=O)c1ccc(Oc2cccnc2)cc1 (stereo not given) | – | -3.821

SMILES | Percent Effect (50 µM) [%] | Percent Effect (10 µM) [%]
CNc1ncc2c(n1)CN(CCc1ccccc1)C2=O | – | -25.26
OCCCN(Cc1ccccc1)Cc1ccccn1 | -0.1376 | –
Cc1ccc(CN2Cc3nnn(C)c3C(COCC(=O)N(C)C)C2)s1.O=C(O)C(F)(F)F (stereo not given) | – | -13.89
COCC(NC(=O)CNc1ccccc1)C(C)C (stereo not given) | 18.12 | –
Cl.NC1CCc2nc(-c3ccncc3)nc(Nc3cccc(F)c3)c2C1 (stereo not given) | – | 92.97
CCOC(=O)NCCC(=O)N1CCCCCC1 | 12.12 | –
NC(=O)C1CCN(c2ncnc3ccsc23)CC1 | 0.8525 | –
CC(=O)Nc1ncc(S(=O)(=O)Nc2ccc3c(c2)OCCO3)s1 | – | 68.62
Cc1cc(C(=O)NCc2ccco2)nn1C | – | 56.09
O=C(NCCSC1CCCC1)c1cnccn1 | – | 0.9702
O=C(c1ccc(O)nc1)N1CCN(C(=O)c2ccc(F)c(F)c2)CC1 | – | 5.066
Cn1cc(N2CC3(COCCN(Cc4nccs4)C3)OCC2=O)cn1.O=C(O)C(F)(F)F (stereo not given) | – | 3.864
O=C(CNc1ccc(Br)cc1)NCc1ncc[nH]1 | 5.475 | –
Cc1ccc(CN2Cc3nnn(C)c3C(COCc3ccccc3)C2)s1.O=C(O)C(F)(F)F (stereo not given) | – | 57.56
Nc1nc2c(c(NCc3ccncc3)n1)CCCC2 | – | 12.09
CCCn1nc2c(cc1=O)CN(c1ncnc3ccsc13)CC2 | – | -2.045
CN(Cc1ccco1)C(=O)Nc1ccc(N(C)C)nc1 | 24.04 | –
COCCCNC(=O)CN(C)c1ccccc1F | 2.537 | –
Cc1nc(N2CCN(C(=O)c3ccccc3)CC2)c2c(n1)c(C)nn2C | – | -7.412
OC1CCN(c2ccnc(NCCc3ccccc3Cl)n2)CC1 | – | -8.745
CN(C)CCNCCC(c1ccccc1)C1CCOC(C)(C)C1.O=C(O)C(=O)O (stereo not given) | – | -5.061
CCOCCNc1nc(-c2ccncc2)nc2c1CCNCC2 | – | -6.442
Cc1cc(C(=O)N(C)Cc2cccs2)nc(N2CCCCC2)n1 | – | 73.87

SMILES | Percent Effect (50 µM) [%] | Percent Effect (10 µM) [%]
COC(C)(C)C(=O)CSc1cc(C#N)ccn1 | 9.152 | –
Cc1cc(=O)n(CC(=O)Nc2ccc(Cl)cc2)nc1C | – | 3.812
CCc1ccccc1OCC(=O)N1CCOCC1c1ncon1 (stereo not given) | – | 7.498
Cc1cc(C(=O)Nc2cn(C)cc(Br)c2=O)[nH]n1 | -6.695 | –
CCCNC(=O)C1=NN(C)C(=O)CC1 | -13.89 | –
O=C(C1CC1)N1CCC(Oc2cccnc2)C1 (stereo not given) | 1.461 | –
O=C(O)C(F)(F)F.O=C1COC2(CCN(Cc3nccs3)CC2)CN1c1ccccc1 | – | -19.73
O=C(NCc1cn2ccccc2n1)c1ccc(=O)oc1 | -17.09 | –
COc1c(CNC2CCOc3ccccc32)c(C(C)C)nn1C (stereo not given) | – | 0.6462
COCC1CCCCN1Cc1nc(-c2ccoc2)oc1C (stereo not given) | – | 1.217
CC(=O)Nc1cc(S(=O)(=O)NCCN(C)C)ccc1C | 12.19 | –
CCN(Cc1nonc1C)C(=O)Cn1nc(C(F)(F)F)cc1C | – | 32.79
Cc1ccc(F)c(S(=O)(=O)N2C[C@H](C3CC3)[C@@H](N)C2)c1 | 7.08 | –
COc1ccc(C(C)Nc2nc3c(C)nn(C)c3c(=O)n2C)cc1 (stereo not given) | – | 18.77
CNC(=O)CN(C)C(=O)Cc1c[nH]c2ccccc12 | 2.87 | –
CC1Cc2cc(CO)ccc2O1 (stereo not given) | -10.07 | –
CCn1nc(C)c(NC(=O)c2nnn(Cc3ccccc3)c2OC)c1C | – | 55.69
NCC(=O)Nc1cc(C(F)(F)F)c[nH]c1=O | -2.166 | –
Cc1nn(C)c2c(N3CCCC3)nc(C3CC3)nc12 | – | 10.42
CC(C)(C)NCc1ccc(OCc2ccc3c(c2)OCCO3)cc1.Cl | – | -4.151
COc1c(C)cnc(CN(C)C2CCCCC2)c1C | – | 62.27
O=C(NCc1ccnc(NC2CC2)c1)C1CCCCC1 | 17 | –
Cn1nnc(NC(=O)c2ccc(C#N)cc2F)n1 | -8.268 | –
